The text below walks through data of PubChem BioAssay AID1259309 (ICCB-Longwood Screening Facility, Harvard Medical School, 2017).

Several values for one entry are separate records, joined by “and”; a condition that tells them apart may be missing. Equal values may be shown once. The campaign covered roughly 330,000 compounds. About 1,800 (0.55%) were called active. The full list was thinned out, with actives kept by preference. A number with no mark means an inactive call. No stated cut-off is given here; in the data, active means growth inhibition above about 68%; inactive means the rest.

The assay is described as follows: growth inhibition of ugtP-null S. aureus, primary screen, RN4220 ugtP deletion, OD600 (AID 1259309).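 Further: plate controls were untreated wells for no effect and antibiotic for full effect.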 The following applies: 16 h, stronger effect = higher value.
As to `O=S(=O)(NCc1ccccn1)c1ccc(Br)s1`, the growth inhibition is 5.99%.
With `CC1COc2ccccc2N1C(=O)c1ccc(F)cc1` (stereo not given) the figure was -0.431%.
For `Cn1c2ccccc2c2nnc(NN=Cc3ccc(O)cc3)nc21`, the growth inhibition was 3.8%.
`Cc1c(CCOC(=O)c2cc([N+](=O)[O-])ccc2Cl)sc[n+]1CCCCS(=O)(=O)[O-]`: the growth inhibition is -10.2%.
With `C=CCOc1ccc(C(O)=C2C(=O)C(=O)N(CCCOC)C2c2ccc(O)c(OC)c2)cc1` (stereo not given) the figure was 8.37%.
Take `COc1ccc(C=NNC(=O)c2cc[n+]([O-])cc2)cc1`: the growth inhibition was 2.45%.
With `S=C(NCCN1CCOCC1)NN=Cc1ccccc1` the figure was -0.962%; with `O=C(c1cccc([N+](=O)[O-])c1)N1CCN(Cc2ccccc2)CC1`, 9.07%.
`CC(=NNC(=O)c1ccncc1)c1ccc(NC(=O)c2ccc(Cl)cc2Cl)cc1`: the growth inhibition was -4.36%.
To `CC(C)(C)OC(=O)NC(Cc1ccccc1)C(=O)NC(CO)C(O)C1CC1C(=O)NC1CC1` (stereo not given) belongs -0.531%.
With `O=C(O)C1=CC(c2ccc3c(c2)OCO3)CC(OCc2ccc(CO)cc2)O1` (stereo not given) the figure was -2.53% and -0.0237%; with `COc1ccc(CNC(=O)Cc2ccc(-c3ccccc3)cc2)cc1OC`, -1.11%; with `Cc1cc(Nc2ccc(Br)cc2)nc2ccccc12`, 84.1% (active).
With `CN1CCN(C(=O)COc2ccc(C(C)(C)C)cc2Br)CC1`, the growth inhibition was -4.55%.
With `CCC1=C(OC(=O)N(CC)CC)N2C(=O)OC(=NCC3CC3)[C@]2(Cc2ccccc2)C2C1=CCC1C(=O)N(CC(=O)OC)C(=O)C12` (stereo not given in full) the figure was 5.55%.
With `CC(=NNC(=O)c1c(C)nc2ccccn12)c1ccccc1F` the figure was 6.04%; with `CCC(C)N1CCC2(CC1)N=c1c(c3c4c5c(C)c(O)c3c(O)c1=NC(=O)C(C)=CC=CC(C)C(O)C(C)C(O)C(C)C(OC(C)=O)C(C)C(OC)C=CO[C@@](C)(O5)C4=O)N2` (stereo not given in full), 99.6% (active).
With `COc1ccc(N(CC(=O)NN=Cc2ccco2)S(=O)(=O)c2ccccc2)cc1Cl` the figure was 2.1%; with `Cc1ccc(-c2csc(N3CCCC3C(=O)NCCn3c(-c4ccncc4)nc4ccccc43)n2)cc1` (stereo not given), 12.4%.
Turning to `C[C@]12CCC3c4ccc(OC(=O)c5ccccc5)cc4CCC3C1CCC2O` (stereo not given in full), the growth inhibition is 19.4%.
To `CCCCCCCCCCCCn1ccc(=N)cc1` belongs 101% (active); to `COc1cccc(C2C3=C(N=c4sc(=Cc5cccc(O)c5)c(=O)n42)c2ccccc2CC3)c1OC` (stereo not given), -7.58%; to `Nc1nonc1-n1nnc(C(=O)NN=Cc2ccc(Cl)cc2Cl)c1CN1CCCCC1`, 6.34%.
To `COc1ccc(C2C3=C(CCCC3=O)N(CC(=O)O)C3=C2C(=O)CCC3)cc1` belongs 7.87%.
With `COc1ccc(O)c(C=NNC(=O)CN2CCS(=O)(=O)CC2)c1` the figure was -0.335%; with `Cc1ccc2nc(NN=Cc3ccccc3C#N)nc(-c3ccccc3)c2c1`, 11.2%.
Take `Cc1ccccc1C=Nn1c(C2CCCCC2)n[nH]c1=S`: the growth inhibition is -0.971%.
With `O=C1/C(=C/c2cccs2)CCC1C1CCCC1` (stereo not given) the figure was 8.34%.
To `c1ccc2c(CNn3cnnc3)cccc2c1` belongs 4.79%; to `OCc1ccc(OCCCOc2cccc3cccnc23)cc1`, -3.52%.
To `NC(=O)C1CCN(C(=O)COc2cccc3cccnc23)CC1` belongs -13.3%; to `Cc1cc(C)n(C(=O)C(C#N)=NNc2cc(Cl)cc(Cl)c2)n1`, 99.7% (active); to `Clc1ccc(Nc2ccc3ccccc3n2)cc1`, -34.6%.
In the case of `NC(=O)C(=Cc1ccccc1)NC(=O)C=Cc1ccccc1`, the growth inhibition was -1.58%.
With `COc1ccc(S(=O)(=O)N2CCN(c3ncnc4c(-c5ccccc5)nsc34)CC2)cc1` the figure was 5.08%; with `CCCn1c(=O)c(-c2ccccc2)c(O)c2ccccc21`, 10.2%.
To `CC(C)CC(=O)NC(=S)Nc1ccc(F)cc1F` belongs 86.4% (active); to `Cc1nnc(SCC(=O)NC2CCCC2)s1`, -2.03%.
With `O=C(NC(=S)Nc1ccc(S(=O)(=O)Nc2ncccn2)cc1)c1cccc(Br)c1` the figure was -8.14%; with `N#CC(=NNc1ccc(Cl)cc1)C(=O)c1ccccc1`, 99.4% (active).
As for `O=C(OCc1ccc(-c2ccccc2)cc1)c1cccc(O)c1`, the growth inhibition was 100% (active).
Consider `Cc1cc(C(=O)NN=C2CCCC(C)C2)n[nH]1` (stereo not given), for which the growth inhibition is 1.57%.
For the molecule `CCCc1cc(-c2nc(-c3ccc(C)cc3)cs2)ccn1`, the growth inhibition was 16.9%.
With `Fc1ccc(-c2ccc(C=Nn3cnnc3)o2)cc1` the figure was 3.75%; with `O=C(NN=Cc1ccc(F)cc1)c1ccc(F)cc1`, 3.85%; with `COc1ccc(/C=C\C(=O)Oc2cccc(C=NNC(=O)Cc3ccc(OC)c(OC)c3)c2)cc1`, 28.2%.
Take `CC(C)NC(=O)N(C)CC1Oc2ccc(NC(=O)Nc3ccc(C(F)(F)F)cc3)cc2CC(=O)N(C(C)CO)CC1C` (stereo not given): the growth inhibition was -1.09%.
With `CCCCNC(=S)N(C)N=Cc1c(F)c(F)c(F)c(F)c1F` the figure was 4.66%.
With `COc1ccc(CCNC(=O)C(Sc2ccccn2)c2ccccc2)cc1OC` (stereo not given) the figure was 9.85%.
With `COc1ccc(C2=NN(c3nc4ccccc4s3)C(=O)C2)cc1`, the growth inhibition was 99% (active).
As to `Cc1nn(-c2ccccc2)c(C)c1C=NNC(=O)c1cc(-c2ccc(Br)s2)[nH]n1`, the growth inhibition was -11.7%.
With `COc1ccc(CN(Cc2ccc(OC)cc2)C(=O)c2cccs2)cc1` the figure was 43.4%; with `O=C(Nc1ccccc1)c1nnsc1S(=O)(=O)c1ccc(Cl)cc1`, 100% (active).
With `C=CCn1c(N=Cc2ccc(OC)cc2)nc2ccccc21` the figure was 7.61%.
Regarding `Oc1ccc(CC2CNC(=S)N2CCc2cc(C(F)(F)F)cc(C(F)(F)F)c2)cc1` (stereo not given), the growth inhibition was 10.9% and 22.1%.
To `CC(C)(C)Oc1ncc(Br)c(OC(C)(C)C)n1` belongs 2.82%; to `CCCc1noc2c1C(=NO)CCC2`, 0.229%; to `OCc1ccc(-c2ccccc2)c(-c2ccccc2)c1`, 89.2% (active).
For the molecule `O=C(/C=C/c1ccco1)NC(=S)N1CCCCC1`, the growth inhibition was 7.55%.
To `CCCCCCCCn1c2c(c(=N)c3c1CCC3)CCCC2` belongs 100% (active); to `COc1ccc2sc(-c3ccc(S(C)(=O)=O)cc3)c(C#Cc3cncn3C)c2c1`, -24.1%; to `COc1ccc(S(=O)(=O)Nc2cccc3c2OC(CN(C)Cc2ccc(Cl)c(Cl)c2)C(C)CN(C(C)CO)C3=O)cc1` (stereo not given), 11.2%.
Regarding `c1ccc2c(C[n+]3csc4ccccc43)cccc2c1`, the growth inhibition is 95.1% (active).
With `ON=C1CC2(CC(=NO)C1=NO)OCCO2`, the growth inhibition was -5.45%.
To `CC(C)CNC(=S)NC(=O)c1ccc(Cl)cc1` belongs 91.1% (active); to `Cc1nonc1NC(=O)CSc1nc2ccccc2cc1C#N`, -7.53%; to `CC(=NNC(=O)c1ccc(F)cc1)c1ccccn1`, -8.87%.
As to `COc1c(N2CCN(C(=S)Nc3ccccc3F)C(C)C2)c(F)cc2c(=O)c(C(=O)O)cn(C3CC3)c12` (stereo not given), the growth inhibition is 100% (active).
`C#CCOCCOCCOCCNc1nc(N2CCN(C(=O)C(CCCCN)n3cc(CCCC)nn3)CC2)nc(N2CCN(C(=O)C(C(C)CC)n3cc(CCCN=C(N)N)nn3)CC2)n1` (stereo not given): the growth inhibition is 11.2%.
With `N#Cc1ccc(CSc2ncccn2)cc1` the figure was 7.1%; with `CCOc1ccc(-c2cc(C)[n+](CCN(CC)CC)c(-c3ccc(OCC)cc3)c2)cc1`, 97.1% (active); with `O=C(Nc1ccc2ccccc2c1)/C(=C/c1cccc(Br)c1)NC(=O)c1ccco1`, -9.2%.
To `O=S(=O)(C=Cc1ccccc1)N1CCN(c2nc(-c3cccnc3)nc3ccccc23)CC1` belongs -1.02%; to `O=C(/C=C/Nc1ccccc1)c1cnc(-c2ccccc2)s1`, -8.21%.
To `CCOC(=O)c1ccc(NC(=O)c2nc[nH]c2C(=O)NC(Cc2ccccc2)C(=O)OC(C)(C)C)cc1` (stereo not given) belongs -22.8%; to `COc1ccc(CNC(=O)CCN2C(=O)c3ccccc3C2=O)cc1`, 0.235%.
Consider `COc1cccc(C=NNC(=O)CSCC(=O)Nc2ccccc2)c1O`, for which the growth inhibition was -4.58%.
As for `CC(CC(=O)N1CCN(C=O)CC1)=NNC(=O)c1ccc(Cl)cc1`, the growth inhibition is 3.18%.
On to `Cn1c(=O)[nH]c(=O)c2c1nc(N1CCCCC1)n2CC=NNc1ccc(C(=O)O)cc1`, for which the growth inhibition was 10.4%.
For `CC(=NNC(=O)CSc1nc2ccccc2o1)c1cccc(O)c1`, the growth inhibition was 1.7%.
In the case of `Oc1ccccc1C=NNc1cccc2cccnc12`, the growth inhibition was 83% (active).
Take `COc1cc(C=NNC(=S)NCCN2CCOCC2)ccc1O`: the growth inhibition was 11.5%.
With `COc1ccc(C=NNC(=O)CN2CCCC2)cc1` the figure was 3.93%; with `Cc1nnsc1C(=O)NN=Cc1ccccc1Cl`, 0.586%.
For the molecule `CC(=NNC(=O)CNC(=O)C1COc2ccccc2O1)c1ccc([N+](=O)[O-])cc1` (stereo not given), the growth inhibition was 0.446%.
`O=C(CCC(=O)Nc1ccc(F)cc1)NN=Cc1ccccc1`: the growth inhibition was -1.26%.
With `O=C(OCC(=O)c1c[nH]c2ccccc12)c1cccc(O)c1` the figure was -15.2%; with `Clc1cc(-c2ccc(C=Nn3cnnc3)o2)ccc1Br`, -3.77%.
Regarding `CCC(=O)CC(c1ccc([N+](=O)[O-])cc1)c1c(O)c2ccccc2oc1=O` (stereo not given), the growth inhibition was 12%.
Regarding `COc1ccc(C=NNC(=O)COc2ccc(C(C)(C)C)cc2)cc1Cn1nc(C)cc1C`, the growth inhibition was 0.349%.
